# About 14,000 (4.5%) of roughly 310,000 compounds showed an effect of 50% or more. The effect is printed as a negative number. This is one part of a sample in which strong results are shown more often than they occur.
# Molecular target: human ether-à-go-go-related gene (hERG) potassium channel (human, UniProt Q12809)
# Assay: primary screen, population patch clamp on CHO cells stably expressing hERG; higher = less effect of the substance
# 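Further: peak tail current of the secondary pulse compared with the same well before compound.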
# human ether-à-go-go-related gene (hERG) potassium channel, sequence (Q12809 whole entry, looked up): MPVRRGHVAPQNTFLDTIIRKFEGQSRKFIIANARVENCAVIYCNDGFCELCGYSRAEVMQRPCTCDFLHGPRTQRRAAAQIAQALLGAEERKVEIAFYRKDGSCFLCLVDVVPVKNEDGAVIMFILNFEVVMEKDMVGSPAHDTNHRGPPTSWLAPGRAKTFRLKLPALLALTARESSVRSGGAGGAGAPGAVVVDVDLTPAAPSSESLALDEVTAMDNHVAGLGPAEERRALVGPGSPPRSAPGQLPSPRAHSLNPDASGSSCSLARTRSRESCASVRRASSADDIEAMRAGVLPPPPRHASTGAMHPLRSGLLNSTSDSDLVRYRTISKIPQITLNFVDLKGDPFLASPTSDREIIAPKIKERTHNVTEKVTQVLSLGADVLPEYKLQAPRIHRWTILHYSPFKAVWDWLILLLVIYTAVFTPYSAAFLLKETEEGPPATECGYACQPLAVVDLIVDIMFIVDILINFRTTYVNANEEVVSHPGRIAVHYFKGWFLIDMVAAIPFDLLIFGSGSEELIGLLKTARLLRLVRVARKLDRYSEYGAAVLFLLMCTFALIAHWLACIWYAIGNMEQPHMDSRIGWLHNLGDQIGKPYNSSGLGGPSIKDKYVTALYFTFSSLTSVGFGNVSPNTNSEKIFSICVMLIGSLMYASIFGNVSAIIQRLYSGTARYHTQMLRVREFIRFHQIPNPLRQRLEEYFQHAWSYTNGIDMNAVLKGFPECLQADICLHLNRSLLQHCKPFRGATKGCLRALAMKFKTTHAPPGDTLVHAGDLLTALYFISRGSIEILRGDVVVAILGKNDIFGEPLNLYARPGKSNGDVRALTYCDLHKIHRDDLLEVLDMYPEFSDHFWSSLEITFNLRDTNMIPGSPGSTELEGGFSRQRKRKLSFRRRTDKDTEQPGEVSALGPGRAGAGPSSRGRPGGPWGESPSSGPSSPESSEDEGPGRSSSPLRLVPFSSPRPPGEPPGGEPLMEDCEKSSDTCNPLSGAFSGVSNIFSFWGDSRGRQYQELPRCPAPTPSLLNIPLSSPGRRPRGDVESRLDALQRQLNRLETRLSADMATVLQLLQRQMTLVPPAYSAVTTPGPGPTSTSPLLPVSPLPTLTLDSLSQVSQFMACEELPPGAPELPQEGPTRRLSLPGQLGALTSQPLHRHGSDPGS
row,Structure (SMILES),"hERG current change (%, negative = inhibition) at 10uM [%]"
1,COc1ccc(C2NC(=O)Cc3cc(OC)c(OC)cc32)cc1OC (stereo not shown),5.46
2,Cn1c(CCNC(=O)c2ccco2)nc2cc([N+](=O)[O-])ccc21,-26
3,O=S(=O)(NCC(c1cccnc1)N1CCN(c2ccc(F)cc2)CC1)c1ccc(F)cc1 (stereo not shown),-69
4,CCOc1ccc(C(=O)N2CCN(c3cnn(-c4ccccc4)c(=O)c3Cl)CC2)cc1,-77.8
5,C[C@H]1CN=C(Nc2ccccc2)N1CC1CCCCCC1,-24.5
6,CCOC(=O)N1CCN(CCC(=O)Nc2ccc(OC)cc2)CC1,-1.76
7,COc1ccccc1C(=O)Nc1ccc2nc3n(c(=O)c2c1)CCCC3,-36.3
8,CCOC(=O)CN1C(=O)S/C(=C/c2ccc(N3CCCCC3)o2)C1=O,13.1
9,COc1ccc(OC)c(NC(=O)N2CCCC(C(=O)c3ccccc3OC)C2)c1 (stereo not shown),5.87
10,COc1ccc(N(C(=O)c2ccncc2)S(=O)(=O)c2ccc(Cl)cc2)cc1,-26.4
11,N#CCCN(Cc1cccnc1)C(=S)Nc1ccc(OC(F)F)cc1,-78.2
12,CCOc1ccc(S(=O)(=O)N2CCCC(C(=O)NCc3ccco3)C2)cc1 (stereo not shown),-4.45
13,CC(C)(C)C(=O)Nc1nnc(SCC(=O)NCc2cccs2)s1,16.3
14,CCc1cccc(C)c1N(C(=O)Cn1c(=O)[nH]c2ccccc21)C(C)COC (stereo not shown),-4.31
15,CCOC(=O)Cc1csc(NC(=O)NC2(C(F)(F)F)Oc3ccccc3O2)n1,5.19
16,CCCSc1nc2sc3c(c2c(=O)n1CC)CC(C)(C)OC3,3.41
17,O=C1c2ccccc2C(Nc2ccc(S(=O)(=O)N3CCCCC3)cc2)N1Cc1ccco1 (stereo not shown),-22.7
18,Clc1ccc2oc(-c3cccnc3)nc2c1,-14.9
19,CCCCCCC1CC(CCC(=O)Nc2ccc([N+](=O)[O-])cc2)C(=O)O1 (stereo not shown),3.95
20,Cc1ccc(NC(=O)COc2ccc(Br)cc2C)cc1,0.803
21,O=C(c1cc(COc2ccc(F)cc2Cl)on1)N1CCCCC1c1cccnc1 (stereo not shown),-41.8
22,O=C(NCC1CCN(Cc2cccc(Cl)c2)CC1)Nc1ccc(Cl)cc1,-76.2
23,Cc1cccc(NC(=S)NC2CC3CCCC(C2)N3Cc2cccs2)c1 (stereo not shown),-35.9
24,O=C(NCCN1CCOCC1)c1cccc(Cl)c1,-1.9

row,Structure (SMILES),"hERG current change (%, negative = inhibition) at 10uM [%]"
1,O=C([C@H](O)c1ccccc1)N1CCC[C@H]1CO,8.33
2,O=C(N/N=C/c1ccncc1)c1cccc(NC(=O)c2ccccc2Cl)c1,-2.33
3,CN(C)C(/C=C/Nc1cccc([N+](=O)[O-])c1)=C(C#N)C#N,-11.1
4,c1ccc2c(c1)NC1(CCCC1)n1c-2nc2ccccc21,-9.46
5,CCN1C(=O)CC(N2CCN(c3cccc(OC)c3)CC2)C1=O (stereo not shown),14.1
6,Cc1cccc(NC(=S)N(CCN2CCOCC2)Cc2cc3cc4c(cc3[nH]c2=O)OCCO4)c1,-3.3
7,Cn1c(=O)[nH]c(=O)c2c1[nH]c(=S)n2Cc1ccccc1,17.5
8,CC(=O)Nc1ccc(NS(=O)(=O)c2cc(Cl)ccc2Cl)cc1,-14.8
9,Cc1ccc2c(c1)C1CN(C)CCC1N2S(=O)(=O)c1cc(C(F)(F)F)ccc1Cl (stereo not shown),-27.6
10,Cc1ccn2c(=O)c(NC(=O)COc3ccccc3)c(C)nc2c1,-56.9
11,COc1cccc(OC)c1C(=O)Nc1ccccc1C(=O)N1CCOCC1,5.4
12,O=C(O)c1ccc(S(=O)(=O)c2ccc(Sc3ccc(C(=O)O)c(C(=O)O)c3)cc2)cc1,23.3
13,COc1ccc(Nc2cc(C)nc3ccccc23)cc1.Cl,-36.5
14,COc1ccc(OC)c(NC(=O)CSc2nnc(Cc3cccn3C)n2-c2ccc(F)cc2)c1,-10.4
15,Nc1c2c(nc3ccc(Br)cc13)N(c1ccccc1)CC2.O=C(O)C(=O)O,-21.3
16,COc1ccc(-c2nc3ccccc3c(=O)n2CCCn2ccnc2)cc1,-49
17,Cc1cccc(NC(=O)NC2(C)CCS(=O)(=O)C2)c1 (stereo not shown),6.52
18,O=C(CN1C(=O)NC2(CCCCC2)C1=O)N1CCN(S(=O)(=O)c2ccc(Cl)s2)CC1,4.79
19,O=C(Nc1nnc(-c2ccc(F)cc2)o1)c1ccc(S(=O)(=O)N2CCOCC2)cc1,-6.82
20,Cc1ccc([N+](=O)[O-])cc1S(=O)(=O)NCCc1cn2ccccc2n1,-2.95
21,CCCCN(CC)CCNC(=O)c1cc2cc3ccc(Cl)cc3nc2o1,-72.5
22,O=C1CCN(Cc2ccccc2)CCN1[C@H](CO)Cc1ccccc1,14.5
23,COc1ccc(C(=O)Nc2ccccc2NC(=O)c2ccco2)c(OC)c1,-21.9
24,COc1ccc(NC(=O)CN2CCN(S(=O)(=O)N3CCCCCC3)CC2)cc1,-71.7

row,Structure (SMILES),"hERG current change (%, negative = inhibition) at 10uM [%]"
1,COc1ccc(-c2nnn(Cc3nc(N)nc(N4CCOCC4)n3)n2)cc1OC,-0.202
2,Cc1ccc(CN(C(=O)Cn2nnc3ccccc32)C(C(=O)NCc2ccco2)c2cccs2)cc1 (stereo not shown),-23.1
3,CCOC(=O)CN1C(=O)CSc2ccccc21,0.699
4,C/C=C/c1cc(CN2CCN(c3ccccc3)CC2)c(O)c(OC)c1,-32
5,COc1ccc(/C=C/C(=O)N(c2ccccn2)C2CCCCC2)cc1OC,-6.44
6,CCOc1ccc(NC(=O)COC(=O)c2cc([N+](=O)[O-])ccc2N2CCOCC2)cc1,-43.8
7,O=C1C2C3C=CC(C4CC34)C2C(=O)N1Cc1ccco1 (stereo not shown),4.37
8,O=C(NCCc1ccccc1)C(=O)NCC1CCCN1S(=O)(=O)c1cccs1 (stereo not shown),-22.7
9,CN(CCOc1ccc(Cl)cc1)C(=O)C1CCN(C(=O)c2ccc(Cl)cc2)CC1,-75.4
10,O=C(NCc1ccccc1)/C(=C/c1ccc([N+](=O)[O-])cc1)NC(=O)c1ccco1,-62.7
11,O=C(CN1CCN(C(=O)C2CCCO2)CC1)Nc1ccc(Br)cc1 (stereo not shown),-70
12,CCCN(Cc1nnc(-c2ccccc2Cl)o1)C(=O)c1cc2ccccc2o1,-17
13,CCOC(=O)C1(CCCc2ccccc2)CCN(C(=O)CCc2cnccn2)CC1,-66.4
14,COc1ccc2c(C)cc(N3CCN(c4ccc(F)cc4)CC3)nc2c1,-25.7
15,CCn1cc(C(=O)NC2CCCCCC2)c(=O)c2ccc(C)nc21,-4.88
16,CCOC(=O)C1CCN(CCC(=O)Nc2ccc(Cl)cc2)CC1,-62.4
17,CCN(CC(=O)Nc1c(F)cccc1F)C(=O)CCNS(=O)(=O)c1ccc(C)c(C)c1,1.26
18,Cc1nc2c(c(C)nn2-c2ccccc2)c(C)c1CCC(=O)Nc1ccc(CN2CCCC2)cc1,-61
19,O=c1c(-c2nnc(SCc3ccc(Cl)cc3)o2)cccn1Cc1ccccc1,-46.2
20,COc1ccc(NC(=O)CCNS(=O)(=O)c2ccc3c(c2)c(=O)n(C)c(=O)n3C)cc1,-2.03
21,CCc1noc(C)c1C(=O)OCC(=O)c1ccc(OC)c(OC)c1,-5.3
22,O=C(NCCc1ccccc1)c1cccc(Br)c1,2.53
23,CC(C)OC(=O)c1cc(C(=O)c2cc(F)ccc2O)coc1=N,-7.34
24,CC(CNC(=O)CCc1nnc2ccc(N3CCC4(CC3)OCCO4)nn12)c1ccccc1 (stereo not shown),-0.296

row,Structure (SMILES),"hERG current change (%, negative = inhibition) at 10uM [%]"
1,Cc1ccc(S(=O)(=O)N/N=C/c2ccc(C(=O)O)cc2)cc1,15.2
2,CC(=O)N1CCN(c2ccc(NC(=O)c3ccc4c(c3)OCCO4)cc2Cl)CC1,-64.7
3,COc1ccc(C(=O)N=C2SC3CS(=O)(=O)CC3N2Cc2ccccc2)cc1OC (stereo not shown),13.3
4,COc1cc(C(=O)N2CCN(C/C=C/c3ccccc3)CC2)cc(OC)c1C,-30.2
5,O=S(=O)(c1ccc2c(c1)OCCO2)N1CCC(c2nc3ccc(Cl)cc3[nH]2)CC1,-56.6
6,CCOCCCNC(=O)Cn1cnc2c(cnn2-c2ccc(C)c(C)c2)c1=O,3.91
7,CCN(CC)CCCN1C(=O)c2oc3ccccc3c(=O)c2C1c1cc(OC)ccc1OC (stereo not shown),-13
8,CCOC(=O)Cc1csc(NC(=O)Cc2ccc([N+](=O)[O-])cc2)n1,-64.9
9,COCCN(CCOC)CC(O)COC(c1ccccc1)c1ccccc1 (stereo not shown),-35.9
10,COc1ccccc1NC(=O)C1CCOC1=O (stereo not shown),15.4
11,Cc1ccc(Cn2nnc3c(=O)[nH]c(C4CCN(C(=O)c5cccs5)CC4)nc32)cc1,-33
12,CN(C)C=O.O=C(Nc1cccc(S(=O)(=O)NC2=NCCCCC2)c1)c1cc(-c2ccco2)nc2ccccc12,19.7
13,CN(C)S(=O)(=O)c1cc(S(=O)(=O)N(C)C)c(Cl)cc1N,-8.31
14,OCCC1CN(Cc2cccn2-c2nccs2)CCN1Cc1ccccc1 (stereo not shown),-69.3
15,COc1cc(CN2CCN(c3cccc(C)c3C)CC2)cc(Br)c1O,-12.6
16,CCN(CC)CCNCc1cc(Cl)ccc1OCc1ccccc1F.Cl,-72.8
17,O=C(CSc1nnc(-c2cccs2)n1-c1ccccc1)NCC1CCCO1 (stereo not shown),-74.1
18,CC(=O)Nc1ccc(NS(=O)(=O)c2ccc(-c3cnc(C4CC4)o3)cc2)cc1,3.37
19,C/C(=N/OC(=O)c1c(-c2ccccc2Cl)noc1C)c1cnccn1,-7.04
20,C/C(=N\Nc1ccc2nncn2n1)c1ccc(Br)s1,6.83
21,O=C(Nc1cccc(S(=O)(=O)N2CCOCC2)c1)C1=NN(c2ccccc2)C(=O)CC1,-42.9
22,CC(C)C(=O)Nc1ccc(NC(=O)c2ccc(COc3ccccc3)cc2)cc1,16.3

# Source: article PMC4336329 (PLoS ONE, 2015)
